A selection: hits, their analogues and other compounds. The true share with any hit is near 0.8%.
FEN1 inh: qHTS Assay for the Inhibitors of Human Flap endonuclease 1 (FEN1) | AID 588795, 2011 | Recombinant FEN1 flap cleavage, fluorescence, 15 min | hit rate 0.35% among 390,000 | Potency, µM (series often up to 114 µM), for inactives: at the highest dose activity change, negative = inhibition, most hits filed as inhibitors; also: potency is read from the fitted curve at half-maximal effect; nearly all actives have a fitted effect of over 65% in size
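Quantitative HTS format: each compound was titrated, incubated with 10 nM nuclease for 15 min at room temperature, then challenged with flap substrate at 50 nM final. Signal change over 15 min gave concentration–effect curves.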
APEX1 inh: qHTS Assay for Inhibitors of the Human Apurinic/apyrimidinic Endonuclease 1 (APE1); recombinant APE1, TAMRA/BHQ-2 abasic DNA cleavage fluorescence; Potency, µM (highest dose often 65.8 µM), without a hit: at the top dose activity change, negative = inhibition, hits mostly inhibitors; hit rate 0.35% among 350,000;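 also: potency is read from the fitted curve at half-maximal effect; plate controls were vehicle for no effect and reference inhibitor for full effect; nearly all actives have a fitted effect of over 55% in size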
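Quantitative HTS: incision of a TAMRA/BHQ-2 double-stranded substrate bearing a tetrahydrofuran abasic site by 0.75 nM APE1 raises fluorescence. Substrate 50 nM final, added after 15 min compound preincubation at room temperature; progress as third-minus-first kinetic read difference.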
Tb PFK inh: qHTS Assay to Find Inhibitors of T. brucei phosphofructokinase; ATP-dependent 6-phosphofructokinase (Trypanosoma brucei brucei), O15648; T. brucei PFK, ADP-Glo luminescence; Potency, µM (doses to about 57.5 µM), for inactives: at the highest dose activity, negative = inhibition, actives largely listed as inhibitors; hit rate 0.17% among 330,000;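 also: potency is read from the fitted curve at half-maximal effect; 0% = uninhibited 1x PFK enzyme wells and -100% = no-enzyme wells; nearly all actives have a fitted effect of over 60% in size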
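In TEA buffer at pH 8.0 with 5 mM MgCl2, enzyme (1.25 nM) converted F6P (0.5 mM) and ATP (0.1 mM) for 45 min at room temperature. ADP product was read by luciferase luminescence.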
PGK inhibitor: qHTS Assay to Find Inhibitors of Phosphoglycerate Kinase; AID 602233, 2012; Phosphoglycerate kinase, glycosomal (Trypanosoma brucei brucei), P07378; Potency, µM (series often up to 57.5 µM), for inactives: at the highest dose activity change, negative = inhibition, hits mostly inhibitors; hit rate 0.043% among 380,000; PGK/GAPDH coupled, Kinase-Glo luminescence, 60 min; also: potency is read from the fitted curve at half-maximal effect; nearly all actives have a fitted effect of over 60% in size
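Luminescent ATP detection (Kinase-Glo Plus) follows a 60-minute room-temperature incubation, with wells lacking PGK as controls. Buffer: 100 mM TEA (pH 7.6), 5 mM MgCl2, 0.01% Tween-20. Coupling enzyme GAPDH (100 nM final) supplies unstable 1,3-BPG in-well.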
TDP1 block: qHTS Assay for Inhibitors of Tyrosyl-DNA Phosphodiesterase (TDP1); Tyrosyl-DNA phosphodiesterase 1 (Homo sapiens), Q9NUW8; recombinant TDP1, AlphaScreen DNA substrate cleavage; Potency, µM (titrated, usually from 130 µM), inactives show at the top dose activity change, negative = inhibition, most hits filed as inhibitors; hit rate 0.28% among 350,000; also: potency is read from the fitted curve at half-maximal effect; nearly all actives have a fitted effect of over 40% in size
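Tdp1 1 nM final; 15 min RT w/ cpd; substrate 15 nM, 5 min; beads 10 ug/ml, 10 min; AlphaScreen read. Neg ctrl: no enzyme.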
PI4K2A inh: qHTS for small molecular inhibitors of PI4K2A | purified PI4K2A, ADP-Glo luminescence, 1 h; stronger effect = lower value | activity change, negative = inhibition, % at 76.9 µM | hit rate 0.13% among 420,000 | AID 1346378, 2018; in the data active = activity change below about -50%; inconclusive = mostly about -30% to -49%;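 also: -100% = wells without enzyme as full effect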
Target sequence (Q9BTU6 whole entry, looked up): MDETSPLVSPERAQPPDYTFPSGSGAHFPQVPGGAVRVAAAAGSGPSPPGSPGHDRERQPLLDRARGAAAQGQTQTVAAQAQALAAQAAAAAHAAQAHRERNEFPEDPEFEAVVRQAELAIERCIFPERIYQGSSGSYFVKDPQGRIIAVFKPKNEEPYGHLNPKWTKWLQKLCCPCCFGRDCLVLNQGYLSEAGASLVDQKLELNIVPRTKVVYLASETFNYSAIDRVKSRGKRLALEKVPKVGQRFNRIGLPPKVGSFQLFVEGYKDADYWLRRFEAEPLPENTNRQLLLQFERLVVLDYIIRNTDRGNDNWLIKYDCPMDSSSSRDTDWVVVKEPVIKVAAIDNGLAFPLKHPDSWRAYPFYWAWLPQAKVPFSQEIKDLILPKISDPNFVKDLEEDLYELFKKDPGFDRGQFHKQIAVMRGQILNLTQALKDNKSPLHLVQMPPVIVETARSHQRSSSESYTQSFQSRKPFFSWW
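PI4K2A activity was measured by ADP-Glo luminescence: enzyme (4 ug/mL stock) and phosphatidylinositol (1.2 mM stock) in Tris pH 7.5/MgCl2/EGTA/Triton X-100 buffer were reacted with ATP (300 microM stock) for one hour at ambient temperature.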
Numbers without * were called inactive; i = inactive; ? = inconclusive; nt = no result shown; [ ] = remark or other dose. Unless noted, calls follow the shape of the dose curve; as a rule, active = well fitted curve in the direction sought with a large enough effect; inconclusive = small, poorly fitted or top-dose-only effect, or another doubt; inactive = no such curve, though single readings can be large; an effect the other way counts as inactive or inconclusive. Unless noted, % is scaled to controls: 0 for no effect and ±100 for the full control effect.

SMILES | FEN1 inh | APEX1 inh | Tb PFK inh | PGK inhibitor | TDP1 block | PI4K2A inh
CC(C)c1ccc(NS(=O)(=O)c2cc(Br)cc3c2N(C(=O)C2CC2)CC3)cc1 | 9% | nt | nt | 8% | 3% | 2
COc1cc(N)c2ncccc2c1SC | nt | nt | nt | -5% | nt | -11
Oc1ccc(N=Cc2ccc(-c3cccs3)s2)cc1 | ? | ? | 3% | -9% | 2% | -69*
O=c1cc(-c2ccc(O)cc2)oc2cc(O)c([C@@H]3O[C@H](CO)[C@@H](O)[C@H](O)[C@H]3O)c(O)c12 | -6% | 10% | -9% | -5% | 8% | -2
COc1ccccc1NS(=O)(=O)c1cc(NC(=O)CNC(=O)c2ccc(C)s2)ccc1Cl | 45µM* | ? | 4% | -2% | 3% | -10
CC(C)=CCC/C(C)=C/CC/C(C)=C/C(=O)OCC(=O)[C@@]1(O)CC[C@H]2[C@@H]3CCC4=CC(=O)C=C[C@]4(C)[C@H]3[C@@H](O)C[C@@]21C | nt | nt | nt | nt | nt | -2
COc1ccc(C(=O)O/N=C(\C)c2ccccc2)cc1 | -8% | -1% | -13% | 22µM* | 3% | -95*
NS(=O)(=O)c1ccc(-c2ccc(C=O)o2)cc1 | -4% | 1% | 1% | -8% | 2% | -2
CCCC[n+]1c(/C=C/c2c(OC)cc(OC)cc2OC)ccc2ccccc21 | 20µM* | nt | nt | nt | nt | nt
O=c1[nH]c(/C=C/c2ccccc2F)nc2ccccc12 | 15% | -10% | 0% | -8% | 45µM* | -2
CC(=O)Nc1ccc(Nc2nc(-c3cc4ccccc4oc3=O)cs2)cc1 | 7% | 17% | 1% | -3% | 5% | 1
O=C1CCc2cc([S+](=O)([O-])Nc3ccc(N[S+](=O)([O-])c4ccc5c(c4)CCC(=O)N5)cc3)ccc2N1 | nt | nt | nt | nt | 0% | nt
Cc1ccc(C)c(NC(=O)CSc2sc3c(O)cc(=O)[nH]c3c2C#N)c1 | -22% | 30%[12.4 µM] | -3% | -5% | -15% | -12
COC[C@@H](c1ccc(C(F)(F)F)cc1)N1CCN(C2(C)CCN(C(=O)c3c(C)ncnc3C)CC2)C[C@H]1C | nt | nt | nt | nt | nt | 3
Cc1ccc(-n2ncc3c2CC(C)(C)CC3NC(=O)CCc2ccncc2)cc1 (configuration not stated) | 9% | -3% | 0% | 8% | 22µM* | 1
CCc1cc2cc(OC)c(OC)cc2c(Cc2ccccc2)n1 | nt | nt | nt | nt | nt | -4
Cc1nc(Nc2cnc(/C=C/c3cc(C(=O)Nc4cccc(C(F)(F)F)c4)ccc3C)cn2)cc(N2CCNCC2)n1 | 79µM* | ? | 18% | -4% | nt | 0
NCCCC(N)CC(=O)NCC1NC(=O)C(CO)NC(=O)C(N)CNC(=O)C(C2CCN=C(N)N2)NC(=O)C(=CNC(N)=O)NC1=O (configuration not stated) | nt | nt | nt | nt | nt | i
C=CC(=O)Nc1cccc(Nc2nc(N[C@H]3CC[C@H](N(C)C)CC3)nc3c2ncn3C(C)C)c1 | 50µM* | nt | nt | 7% | nt | -5
COC(=O)c1cccc(NC(=O)c2cccc(OC)c2)c1 | -6% | -2% | nt | ? | 5% | ?
O=C1CC(c2ccc(O)cc2)Oc2cc(O)ccc21 (configuration not stated) | 11% | nt | nt | -4% | nt | 0
O=C(NC1CC1)c1ccc2nc(-c3ccco3)c(-c3ccco3)nc2c1 | 11µM* | nt | nt | nt | ? | nt
Cc1ccc2nc3sc(C(=O)Nc4ccc(F)cc4)cc3cc2c1 | -13% | ? | -12% | 3% | 10µM* | -1
COc1cc2sc3ccc(C#Cc4ccccn4)cc3c(=O)c2cc1OC | 0% | nt | nt | -4% | nt | -2
Nc1nc(N)nc(-c2cc([N+](=O)[O-])ccc2O)n1 | -17% | 20% | 0% | -4% | 56µM* | -20
SMILES | FEN1 inh | APEX1 inh | Tb PFK inh | PGK inhibitor | TDP1 block | PI4K2A inh
Cc1cccc(N=C2NC(=O)/C(=C/c3cccn3C)S2)c1C | 5% | -4% | 6% | 7% | nt | -6
O=C(NCc1ccco1)c1cc2c(s1)CSC2 | 50µM* | ? | ? | ? | nt | -25
O=C[C@H](O)[C@@H](O)[C@H](O)[C@H](O)CO | nt | -2% | nt | nt | nt | nt
C/C(=C1\CCOC(=O)S1)N(C=O)Cc1cnc(C)nc1N | nt | nt | nt | nt | nt | -1
O=C1C2C3C=CC(C3)C2C(=O)N1c1ncn[nH]1 (configuration not stated) | 4% | ? | ? | ? | 16µM* | -1
Cc1ccc(O)c(N=Nc2ccccc2)n1 | -5% | 1% | nt | 16µM* | 17%[56.1 µM] | -67*
c1ccc(C2=NCCCO2)cc1 | nt | nt | nt | i | nt | 5
O=c1c(O[C@@H]2O[C@H](CO)[C@H](O)[C@H](O)[C@H]2O)c(-c2ccc(O)c(O)c2)oc2cc(O)cc(O)c12 | nt | ? | 6.7µM* | nt | 3% | nt
N#Cc1nc(Nc2cc(F)cc(F)c2)nc(NC2CCCC2)n1 | nt | nt | nt | nt | -1% | nt
Cc1sc2ccccc2[n+]1CCC[n+]1c(C)sc2ccccc21 | -27% | nt | nt | nt | nt | nt
CC1(C)Cc2c(C#N)c(N3CCN(C(=O)c4ccccc4Cl)CC3)nc(-c3ccco3)c2CS1 | -4% | -11% | -2% | -1% | 1% | -53*
O=S(=O)(c1cccc(C(F)(F)F)c1)n1c(/C=C/c2ccccc2)nc2ccccc21 | -23% | nt | nt | i | -5% | -61*
Nc1ncnc2c1ncn2C1CCC(CO)C(O)C1 (configuration not stated) | -2% | -2% | 3% | -1% | 7% | -54*
O=C1Nc2ccccc2C1(c1ccc(O)cc1)c1ccc(O)cc1 | nt | nt | nt | nt | nt | -3
O=C(/C=C/c1ccco1)Nc1nc(-c2ccccn2)cs1 | 18µM* | 1% | 1% | -10% | 8% | ?
CC(=O)Oc1ccc2nonc2c1OC(C)=O | 10µM* | nt | nt | nt | -10% | nt
CN(C)CCCOC1(Cc2ccccc2)CCCCCC1 | nt | nt | nt | nt | nt | 3
CC(C)(C)n1ncc2c(=O)n(Cc3ccc(Cl)cc3C(F)(F)F)cnc21 | 7% | -3% | nt | nt | nt | nt
CC1CCN(c2ccc(-c3cccs3)nn2)CC1 | -2% | -14% | -14% | -1% | nt | -57*
O=S(=O)(Nc1cc(Sc2ncn[nH]2)c(O)c2ccccc12)c1ccccc1 | 20µM* | 3% | ? | -11% | 11% | -64*

Compound activity deposited in PubChem by National Center for Advancing Translational Sciences (NCATS).
